The record followed here is ChEMBL document CHEMBL3988442, “University of Dundee, Small-Polar-MMV Screening Library” (2021).

For some assays here: Potency and affinity values are given separately.

Common to all, as to set-up: scale not given: direction of the effect not stated beside the values
For experiment [1], the target named is Protein translocase subunit SecA (Escherichia coli (strain K12)) (UniProt P10408). Description: Assay to Identify E. coli SecA ATPase Inhibitors. The conditions noted are these: 30 µM. The format is functional.
Chain of Protein translocase subunit SecA (Escherichia coli (strain K12)) (P10408 whole entry): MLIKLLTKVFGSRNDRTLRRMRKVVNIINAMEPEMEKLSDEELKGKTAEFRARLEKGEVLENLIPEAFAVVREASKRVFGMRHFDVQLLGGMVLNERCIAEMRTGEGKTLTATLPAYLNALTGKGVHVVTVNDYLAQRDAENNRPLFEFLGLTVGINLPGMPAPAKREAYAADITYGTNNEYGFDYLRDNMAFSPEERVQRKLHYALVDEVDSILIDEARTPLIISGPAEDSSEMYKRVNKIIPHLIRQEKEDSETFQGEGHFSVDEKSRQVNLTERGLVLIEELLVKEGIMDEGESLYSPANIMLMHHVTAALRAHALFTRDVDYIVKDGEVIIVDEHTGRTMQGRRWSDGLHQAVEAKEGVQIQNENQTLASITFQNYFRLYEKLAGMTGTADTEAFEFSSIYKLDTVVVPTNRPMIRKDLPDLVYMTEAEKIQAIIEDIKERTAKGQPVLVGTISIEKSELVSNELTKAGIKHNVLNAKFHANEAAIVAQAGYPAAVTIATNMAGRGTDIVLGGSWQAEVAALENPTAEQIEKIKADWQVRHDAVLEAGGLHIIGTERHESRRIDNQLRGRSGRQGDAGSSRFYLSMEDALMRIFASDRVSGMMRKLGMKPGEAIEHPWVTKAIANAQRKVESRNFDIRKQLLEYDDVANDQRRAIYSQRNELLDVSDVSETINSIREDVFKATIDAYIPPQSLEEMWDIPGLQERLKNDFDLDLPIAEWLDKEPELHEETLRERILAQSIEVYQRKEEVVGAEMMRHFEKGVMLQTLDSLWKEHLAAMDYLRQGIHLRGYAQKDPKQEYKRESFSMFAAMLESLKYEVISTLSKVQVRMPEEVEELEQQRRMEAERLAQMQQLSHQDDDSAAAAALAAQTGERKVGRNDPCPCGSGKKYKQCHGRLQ
Experiment [2] deals with T1, Ubiquitin-activating enzyme e1, putative (Leishmania donovani (strain BPK282A1)) (UniProt E9BSI1).
T1 sequence (whole entry): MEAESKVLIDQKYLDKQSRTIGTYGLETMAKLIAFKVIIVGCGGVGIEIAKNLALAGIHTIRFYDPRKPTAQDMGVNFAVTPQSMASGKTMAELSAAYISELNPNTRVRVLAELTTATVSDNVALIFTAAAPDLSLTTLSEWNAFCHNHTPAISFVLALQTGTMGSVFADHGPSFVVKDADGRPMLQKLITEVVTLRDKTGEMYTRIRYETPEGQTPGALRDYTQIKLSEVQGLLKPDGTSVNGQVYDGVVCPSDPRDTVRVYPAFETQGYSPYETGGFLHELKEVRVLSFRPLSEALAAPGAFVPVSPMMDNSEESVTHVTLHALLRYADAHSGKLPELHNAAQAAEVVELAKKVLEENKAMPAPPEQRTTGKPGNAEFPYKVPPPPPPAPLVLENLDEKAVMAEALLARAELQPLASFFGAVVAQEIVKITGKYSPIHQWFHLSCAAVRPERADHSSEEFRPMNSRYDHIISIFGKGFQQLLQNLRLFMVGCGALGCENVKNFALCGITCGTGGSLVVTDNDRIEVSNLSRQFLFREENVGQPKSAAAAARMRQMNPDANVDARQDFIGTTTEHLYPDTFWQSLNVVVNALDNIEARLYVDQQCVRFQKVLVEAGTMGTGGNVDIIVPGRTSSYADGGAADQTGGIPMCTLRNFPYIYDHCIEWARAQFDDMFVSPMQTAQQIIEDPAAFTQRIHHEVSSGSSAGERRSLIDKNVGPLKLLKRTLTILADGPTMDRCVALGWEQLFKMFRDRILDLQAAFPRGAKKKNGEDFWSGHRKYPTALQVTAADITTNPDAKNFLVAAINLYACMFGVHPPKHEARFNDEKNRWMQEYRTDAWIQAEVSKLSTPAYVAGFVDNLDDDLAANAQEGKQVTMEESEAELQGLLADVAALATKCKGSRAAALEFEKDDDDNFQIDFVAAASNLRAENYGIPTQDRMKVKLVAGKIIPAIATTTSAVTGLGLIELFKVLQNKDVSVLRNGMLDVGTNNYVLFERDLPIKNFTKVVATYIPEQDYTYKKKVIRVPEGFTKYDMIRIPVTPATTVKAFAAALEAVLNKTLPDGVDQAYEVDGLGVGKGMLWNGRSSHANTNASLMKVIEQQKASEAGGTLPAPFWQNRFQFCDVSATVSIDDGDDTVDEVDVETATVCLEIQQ
Description: Leishmania donovani Ubiquitin Activating Enzyme (LdE1). In kind it is functional. The conditions noted are these: 30 µM.

Experiment [3] has as its target AMP-activated protein kinase, AMPK (Homo sapiens) (UniProt P54646+O43741+P54619+Q9UGJ0+Q9Y478+Q13131+Q9UGI9). Description: AMP-dependent Kinase enzyme assay. An in vitro enzyme assay that detects ADP turnover that is directly proportional to AMPK activity. This uses naive AMPK that is activated during the assay with MK-8722. The format is functional. The note with it: 30 µM.

For experiment [4], the target named is Sialic acid-binding Ig-like lectin 9 (Homo sapiens) (UniProt Q9Y336). Description: Hs-Siglec9 ALPHAscreen SOP 20170721. The note with it: 10 µM. For orientation: In Alpha technology, singlet oxygen from a donor bead excites a nearby acceptor bead.
Chain of Sialic acid-binding Ig-like lectin 9 (Homo sapiens) (Q9Y336 whole entry): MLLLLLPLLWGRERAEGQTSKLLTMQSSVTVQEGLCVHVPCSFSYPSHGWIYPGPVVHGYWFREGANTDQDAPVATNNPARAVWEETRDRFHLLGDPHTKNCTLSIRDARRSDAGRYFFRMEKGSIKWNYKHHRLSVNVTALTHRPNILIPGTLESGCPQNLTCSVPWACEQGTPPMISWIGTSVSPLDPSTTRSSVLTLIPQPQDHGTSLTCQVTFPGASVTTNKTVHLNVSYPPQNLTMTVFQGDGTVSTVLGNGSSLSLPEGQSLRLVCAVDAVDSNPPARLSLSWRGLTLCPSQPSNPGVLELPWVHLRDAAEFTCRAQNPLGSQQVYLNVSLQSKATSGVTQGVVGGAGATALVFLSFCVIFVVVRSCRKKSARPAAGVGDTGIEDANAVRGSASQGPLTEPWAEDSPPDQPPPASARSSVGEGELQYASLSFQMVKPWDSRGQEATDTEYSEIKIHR
Another experiment relates to Trypanosoma cruzi. Nature of the experiment: Trypanosoma cruzi phosphomannomutase and mannose-1-phosphate guanylyltransferase assay. In kind it is functional. The note with it: 10 µM.
Experiment [5] addresses T2, Arginase-2, mitochondrial (Homo sapiens) (UniProt P78540).
T2 sequence (whole entry): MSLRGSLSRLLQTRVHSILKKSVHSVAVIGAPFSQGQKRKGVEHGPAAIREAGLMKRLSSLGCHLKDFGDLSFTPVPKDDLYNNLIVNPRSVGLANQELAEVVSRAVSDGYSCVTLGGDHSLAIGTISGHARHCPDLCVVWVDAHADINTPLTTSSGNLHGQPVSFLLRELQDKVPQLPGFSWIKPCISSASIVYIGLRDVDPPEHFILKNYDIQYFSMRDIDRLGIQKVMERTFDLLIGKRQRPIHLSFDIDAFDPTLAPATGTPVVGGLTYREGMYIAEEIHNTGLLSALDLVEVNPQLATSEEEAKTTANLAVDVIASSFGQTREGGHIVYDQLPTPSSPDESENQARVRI
Description: in vitro enzyme assay to detect the production of urea directly proportional to the activity of Arginase II. Note: in the data most compounds retested in dose-response had high values. The format is functional. The conditions noted are these: 33.3 µM.

The target in experiment [6] is T3, Proteasome subunit beta (Trypanosoma cruzi) (UniProt O96673).
T3 sequence (whole entry): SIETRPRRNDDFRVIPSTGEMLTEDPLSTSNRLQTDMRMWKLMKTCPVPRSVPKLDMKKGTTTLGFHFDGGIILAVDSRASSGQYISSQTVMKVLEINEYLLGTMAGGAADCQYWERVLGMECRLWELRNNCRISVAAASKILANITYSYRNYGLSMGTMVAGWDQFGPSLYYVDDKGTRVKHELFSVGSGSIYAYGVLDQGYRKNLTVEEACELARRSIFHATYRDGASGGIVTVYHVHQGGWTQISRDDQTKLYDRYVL
Nature of the experiment: Trypanosoma cruzi proteasome chymotrypsin-like activity (TcProtChymo) assay. Note: in the data most compounds retested in dose-response had high values. In kind it is functional. The conditions noted are these: 9.37 µM.

The species named for a further experiment is Homo sapiens. Description: To identify inhibition of the IFN signalling (Jak-Stat) pathway via expression of an eGFP reporter gene under the control of an IFN-stimulated response element (ISRE) containing MxA promoter. In kind it is functional. The note with it: 30 µM. On the technique in general: A reporter such as luciferase makes a cellular process visible.

For experiment [7], the target named is T4, Tyrosyl-tRNA synthetase, putative (Trypanosoma cruzi (strain CL Brener)) (UniProt Q4DSP6).
T4 sequence (whole entry): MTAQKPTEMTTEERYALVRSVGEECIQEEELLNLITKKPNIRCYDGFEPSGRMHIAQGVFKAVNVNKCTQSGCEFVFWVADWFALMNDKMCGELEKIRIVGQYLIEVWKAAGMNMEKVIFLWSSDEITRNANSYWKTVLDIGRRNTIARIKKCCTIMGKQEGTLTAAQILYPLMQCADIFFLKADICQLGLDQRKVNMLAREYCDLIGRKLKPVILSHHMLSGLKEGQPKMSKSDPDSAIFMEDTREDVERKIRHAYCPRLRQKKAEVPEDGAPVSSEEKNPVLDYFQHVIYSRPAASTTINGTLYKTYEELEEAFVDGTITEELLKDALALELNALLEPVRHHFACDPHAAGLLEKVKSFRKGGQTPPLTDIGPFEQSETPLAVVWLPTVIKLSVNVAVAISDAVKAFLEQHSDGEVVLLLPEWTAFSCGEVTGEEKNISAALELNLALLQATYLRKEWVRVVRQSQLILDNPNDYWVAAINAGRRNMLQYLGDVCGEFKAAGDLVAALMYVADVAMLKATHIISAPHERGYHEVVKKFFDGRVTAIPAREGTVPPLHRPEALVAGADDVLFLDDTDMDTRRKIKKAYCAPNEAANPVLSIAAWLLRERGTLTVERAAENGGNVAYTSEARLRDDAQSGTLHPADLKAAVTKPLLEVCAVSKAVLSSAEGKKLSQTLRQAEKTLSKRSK
Description: Trypanosoma cruzi tyrosyl tRNA synthetase (TcYRS) _High Tyrosine SOP. Note: in the data most compounds retested in dose-response had high values. In kind it is functional. The conditions noted are these: 30 µM.

Experiment [8] has as its target T4, Tyrosyl-tRNA synthetase, putative (Trypanosoma cruzi (strain CL Brener)). Description: Trypanosoma cruzi tyrosyl tRNA synthetase (TcYRS) SOP. In kind it is functional. The conditions noted are these: 30 µM.
The target of experiment [9] is Chromo domain-containing protein 1 (Saccharomyces cerevisiae (strain ATCC 204508 / S288c) (Baker's yeast)) (UniProt P32657). Nature of the experiment: ScCHD-1 Enzyme Inhibition Assay. Note: in the data most compounds retested in dose-response had high values. In kind it is functional. The conditions noted are these: 30 µM.
Chain of Chromo domain-containing protein 1 (Saccharomyces cerevisiae (strain ATCC 204508 / S288c) (Baker's yeast)) (P32657 whole entry, the tested form may be a part): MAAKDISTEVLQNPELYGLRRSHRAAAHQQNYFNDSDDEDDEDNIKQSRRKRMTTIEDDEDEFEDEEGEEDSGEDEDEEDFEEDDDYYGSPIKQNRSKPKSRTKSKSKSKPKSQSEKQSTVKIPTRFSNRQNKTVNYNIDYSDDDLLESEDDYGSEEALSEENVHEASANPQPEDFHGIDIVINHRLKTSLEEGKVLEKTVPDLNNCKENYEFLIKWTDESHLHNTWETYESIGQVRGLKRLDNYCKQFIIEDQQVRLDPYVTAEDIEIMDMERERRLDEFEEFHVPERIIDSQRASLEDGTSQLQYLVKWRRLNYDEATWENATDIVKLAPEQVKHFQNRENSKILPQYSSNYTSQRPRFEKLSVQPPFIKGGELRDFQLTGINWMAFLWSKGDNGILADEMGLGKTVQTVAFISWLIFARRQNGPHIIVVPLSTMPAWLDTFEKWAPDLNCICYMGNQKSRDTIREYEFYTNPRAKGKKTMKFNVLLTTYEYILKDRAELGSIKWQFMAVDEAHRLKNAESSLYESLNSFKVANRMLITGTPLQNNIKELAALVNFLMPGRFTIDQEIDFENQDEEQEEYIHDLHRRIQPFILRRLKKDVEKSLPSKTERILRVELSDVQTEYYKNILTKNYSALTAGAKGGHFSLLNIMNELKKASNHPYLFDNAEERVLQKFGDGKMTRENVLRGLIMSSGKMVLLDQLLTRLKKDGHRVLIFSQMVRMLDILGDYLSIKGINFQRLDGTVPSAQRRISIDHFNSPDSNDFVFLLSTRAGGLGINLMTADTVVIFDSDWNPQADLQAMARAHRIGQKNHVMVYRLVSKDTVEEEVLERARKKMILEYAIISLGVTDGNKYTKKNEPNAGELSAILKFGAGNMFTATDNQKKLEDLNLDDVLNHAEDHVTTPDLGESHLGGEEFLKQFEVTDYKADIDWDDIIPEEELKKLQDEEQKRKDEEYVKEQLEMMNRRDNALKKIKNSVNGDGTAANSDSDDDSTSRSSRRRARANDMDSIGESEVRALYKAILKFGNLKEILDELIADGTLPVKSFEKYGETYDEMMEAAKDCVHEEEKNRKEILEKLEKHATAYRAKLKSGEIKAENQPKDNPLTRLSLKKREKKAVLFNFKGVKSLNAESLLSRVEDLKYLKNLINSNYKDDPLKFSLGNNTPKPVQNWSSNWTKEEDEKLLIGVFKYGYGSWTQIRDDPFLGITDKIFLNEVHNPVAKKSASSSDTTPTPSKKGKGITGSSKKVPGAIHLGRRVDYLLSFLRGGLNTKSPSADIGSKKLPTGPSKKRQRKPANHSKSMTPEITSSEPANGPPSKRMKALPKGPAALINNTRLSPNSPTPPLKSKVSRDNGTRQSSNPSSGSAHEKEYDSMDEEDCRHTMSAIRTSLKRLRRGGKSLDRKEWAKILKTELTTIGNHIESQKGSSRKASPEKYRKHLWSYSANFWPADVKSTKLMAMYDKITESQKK

Take `CN1CCc2c(C#N)c(NCCCN3CCOCC3)n3cnnc3c2C1`: the Percent Effect is -3.76% in experiment [1]; 10.5% in experiment [2]; 2.8% in experiment [3]; 1.44% in experiment [4]; -1.46% in the experiment with Trypanosoma cruzi; -1.18% in [5]. For the same compound, the Percent Effect in experiment [6] was 13.7%; in the experiment filed under Homo sapiens, -9.43%; in experiment [7], 4.25%; in experiment [8], 10.4%; in experiment [9], -1.19%.

Consider `CCc1ncc2c(n1)CN(CC(=O)NCCOc1ccccc1)CC2`, for which the Percent Effect in experiment [1] was -4.72%; in experiment [2] it was 7.89%; in experiment [3], -23.5%; in experiment [4] it was -1.72%; with Trypanosoma cruzi it was 1.21%; in experiment [5] it was -1.44%. Moreover, the Percent Effect is -5.84% in experiment [6]; -22.3% in the experiment filed under Homo sapiens; 11.3% in experiment [7]; 6.17% in experiment [8]; 1.38% in experiment [9].

For `O=C(Cn1ccc2ccc(Br)cc21)NCc1ccc(C(=O)O)cc1`, the Percent Effect in experiment [1] was -2.06%; in experiment [2], -5.26%; in [3], 4.18%; in experiment [4], -0.116%; in the experiment with Trypanosoma cruzi, -7.69%; in [5] it was -3.55%. The Percent Effect is 9.88% in experiment [6]; -5.25% in the experiment listed under Homo sapiens; -10.6% in experiment [7]; -13% in [8]; -4.34% in [9].

`Cc1cc(CN2CCN(C(=O)CCc3cccc(F)c3F)CC2)on1`: the Percent Effect is 2.13% in experiment [1]; 0% in [2]; -6.33% in experiment [3]; 7.49% in [4]; 5.99% in the experiment with Trypanosoma cruzi; 10.9% in experiment [5]. Further, the Percent Effect was 0.862% in experiment [6]; -0.409% in the experiment filed under Homo sapiens; -0.529% in [7]; 4.88% in [8]; 0.403% in [9].

`CNC(=O)c1cc2c(nc1NCC(C)C)CCN(S(=O)(=O)C1CC1)CC2`: the Percent Effect in [1] was -6.06%; in experiment [2], 2.7%; in experiment [3] it was 5.7%; in [4] it was -6.06%; in the experiment on Trypanosoma cruzi, -3.23%; in experiment [5] it was -1.24%. The Percent Effect in experiment [6] is -7.64%; in the experiment filed under Homo sapiens, -2.8%; in [7] it was 2.15%; in experiment [8] it was 8.64%; in experiment [9] it was -4.29%.

As for `O=c1cc(CN2CCCC2)nc2n1CCCN(Cc1ccsc1)C2`, the Percent Effect in [1] is -0.492%; in [2], 17.3%; in experiment [3], 3.4%; in experiment [4], 2.2%; with Trypanosoma cruzi, -1.57%; in experiment [5], -9.68%. Further, the Percent Effect in [6] is 14.4%; in the experiment listed under Homo sapiens it was -8.49%; in [7], 4.23%; in experiment [8], 7.69%; in [9], -10.8%.

For `CN(C)C(=O)CN1C[C@@H]2CC[C@H](C1)N(Cc1cc(F)ccc1F)C2`, the Percent Effect in [1] was -2.16%; in experiment [2] it was 5.48%; in experiment [3] it was 42.7%; in experiment [4], 2.19%; with Trypanosoma cruzi, -9.13%; in experiment [5], -2.79%. Also, the Percent Effect in experiment [6] was 20.6%; in the experiment listed under Homo sapiens, 15.6%; in experiment [7], 4.17%; in [8] it was 6.17%; in [9], -5.68%.

Consider `COc1cc(N2CC[C@H](O)[C@@H]2Cc2cnn(C)c2)ncn1`, for which the Percent Effect in experiment [1] was -0.518%; in [2] it was 10.8%; in [3], 1.19%; in experiment [4], -5.15%; in the experiment with Trypanosoma cruzi, -3.62%; in experiment [5] it was 8.6%. Further, the Percent Effect was 19.2% in [6]; -8.64% in the experiment listed under Homo sapiens; 3.24% in experiment [7]; 10.3% in experiment [8]; -2.09% in [9].

`COc1ccccc1C(=O)N1Cc2cc(C)ccc2OCC1CN(C)C` (stereo not given): the Percent Effect was -0.165% in experiment [1]; 6.76% in experiment [2]; 11.3% in experiment [3]; -7.4% in experiment [4]; -7.91% with Trypanosoma cruzi; -1.62% in experiment [5]. Moreover, the Percent Effect in experiment [6] is 14.5%; in the experiment listed under Homo sapiens, 14.6%; in experiment [7], 2.15%; in experiment [8], 3.9%; in [9], -11.2%.

As to `CC(c1ccccc1)n1c(SCC(=O)O)nnc1-c1ccccc1Cl` (stereo not given), the Percent Effect in experiment [1] was -3.8%; in experiment [2] it was 15.3%; in [3], -8.09%; in experiment [4], 28.7%; with Trypanosoma cruzi it was 4.57%; in experiment [5] it was -3.53%. In addition, the Percent Effect in experiment [6] was 9.65%; in the experiment filed under Homo sapiens it was 13.3%; in experiment [7] it was 4.21%; in experiment [8] it was 12.8%; in experiment [9] it was -5.19%.
